Source: PubChem BioAssay AID1159580 (chemical genetic matrix, 2015)
About 2,000 (36%) of roughly 5,500 compounds were called active. Inconclusive results (about 18%) are left out. Rule as the data show it: active = normalized growth mostly below about 0.91 (no sharp cut-off); inconclusive = no clear call, values can overlap the other calls; inactive = mostly above about 0.92. The list shows a part of the results.

Assay: chemical genetic growth profiling, strain panel (AID 1159580);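 also: tested at 20 µM; growth read once vehicle control cultures reached saturation at 30 °C; 1 = growth at the plate median or of vehicle wells; lower values mean less growth of the strain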
Conditions: growth OD

Measured: normalized growth

CC(=O)N[C@@H](CC(=O)O)C(=O)O
inactive: S. cerevisiae deletion strains, locus YJR043C, strain POL32, hits give low values 1.01 | S. cerevisiae deletion strains, locus YJR075W, strain HOC1, hits give low values 1.01 | S. cerevisiae deletion strains, locus YKL009W, strain mrt4, hits give low values 1.03 | S. cerevisiae deletion strains, locus YKL068W, hits give low values 1.01 | S. cerevisiae deletion strains, locus YKL085W, strain MDH1 (second series), hits give low values 1.01 | S. cerevisiae deletion strains, locus YKL085W, strain MDH1, hits give low values 1.01 | S. cerevisiae deletion strains, locus YKL160W, strain elf1, hits give low values 0.998 | S. cerevisiae deletion strains, locus YKL190W, strain CNB1, hits give low values 1.01 | S. cerevisiae deletion strains, locus YKR001C, strain vps1, hits give low values 1.01 | S. cerevisiae deletion strains, locus YKR026C, strain gcn3, hits give low values 1.01 | S. cerevisiae deletion strains, locus YKR091W, strain srl3, hits give low values 1 | S. cerevisiae deletion strains, locus YLL001W, strain dnm1, hits give low values 1.01 | S. cerevisiae deletion strains, locus YLL026W, hits give low values 1.01 | S. cerevisiae deletion strains, locus YLL041C, strain sdh2, hits give low values 1.01 | S. cerevisiae deletion strains, locus YLR027C, strain aat2, hits give low values 1.02 | S. cerevisiae deletion strains, locus YLR039C, strain RIC1, hits give low values 0.984 | S. cerevisiae deletion strains, locus YLR058C, strain SHM2, hits give low values 1.01 | S. cerevisiae deletion strains, locus YLR102C, strain apc9, hits give low values 1.01 | S. cerevisiae deletion strains, locus YLR221C, strain rsa3, hits give low values 0.974 | S. cerevisiae deletion strains, locus YLR258W, strain gsy2, hits give low values 0.997 | S. cerevisiae deletion strains, locus YLR262C, strain YPT6 (second series), hits give low values 1 | S. cerevisiae deletion strains, locus YLR262C, strain YPT6, hits give low values 1.01 | S. cerevisiae deletion strains, locus YLR268W, strain sec22, hits give low values 1.02 | S. cerevisiae deletion strains, locus YLR320W, strain mms22, hits give low values 0.992 | S. cerevisiae deletion strains, locus YLR330W, strain CHS5, hits give low values 1.01 | S. cerevisiae deletion strains, locus YLR342W, strain FKS1 (second series), hits give low values 1.01 | S. cerevisiae deletion strains, locus YLR342W, strain FKS1, hits give low values 1.01 | S. cerevisiae deletion strains, locus YLR357W, strain rsc2, hits give low values 1.01 | S. cerevisiae deletion strains, locus YLR370C, strain arc18, hits give low values 1.01 | S. cerevisiae deletion strains, locus YLR371W, strain rom2, hits give low values 1.02 | S. cerevisiae deletion strains, locus YLR384C, strain iki3, hits give low values 0.982 | S. cerevisiae deletion strains, locus YLR418C, strain cdc73, hits give low values 1.02 | S. cerevisiae deletion strains, locus YML016C, strain PPZ1, hits give low values 1.01 | S. cerevisiae deletion strains, locus YML032C, strain rad52, hits give low values 1.01 | S. cerevisiae deletion strains, locus YML120C, strain ndi1, hits give low values 1.01 | S. cerevisiae deletion strains, locus YML124C, strain tub3, hits give low values 1.02 | S. cerevisiae deletion strains, locus YMR058W, strain fet3, hits give low values 1.02 | S. cerevisiae deletion strains, locus YMR078C, strain ctf18, hits give low values 1 | S. cerevisiae deletion strains, locus YMR125W, strain sto1, hits give low values 1.01 | S. cerevisiae deletion strains, locus YMR129W, hits give low values 1 | S. cerevisiae deletion strains, locus YMR205C, strain PFK2, hits give low values 0.993 | S. cerevisiae deletion strains, locus YMR223W, strain ubp8, hits give low values 1.01 | S. cerevisiae deletion strains, locus YMR231W, strain pep5, hits give low values 1 | S. cerevisiae deletion strains, locus YMR263W, strain SAP30, hits give low values 1.01 | S. cerevisiae deletion strains, locus YMR307W, strain GAS1, hits give low values 1.03 | S. cerevisiae deletion strains, locus YNL067W, strain RPL9B, hits give low values 1.02 | S. cerevisiae deletion strains, locus YNL071W, strain lat1, hits give low values 1.01 | S. cerevisiae deletion strains, locus YNL128W, strain TEP1, hits give low values 1.02 | S. cerevisiae deletion strains, locus YNL153C, strain GIM3, hits give low values 1 | S. cerevisiae deletion strains, locus YNL209W, strain ssb2, hits give low values 1.01 | S. cerevisiae deletion strains, locus YNL233W, strain BNI4, hits give low values 1 | S. cerevisiae deletion strains, locus YNL248C, strain rpa49, hits give low values 0.91 | S. cerevisiae deletion strains, locus YNL250W, strain rad50, hits give low values 1.01 | S. cerevisiae deletion strains, locus YNL271C, strain bni1, hits give low values 1.02 | S. cerevisiae deletion strains, locus YNL298W, strain CLA4, hits give low values 1.01 | S. cerevisiae deletion strains, locus YNL307C, strain MCK1, hits give low values 1.02 | S. cerevisiae deletion strains, locus YNL322C, strain KRE1 (second series), hits give low values 0.994 | S. cerevisiae deletion strains, locus YNL322C, strain KRE1, hits give low values 1.01 | S. cerevisiae deletion strains, locus YNR049C, strain mso1, hits give low values 0.996 | S. cerevisiae deletion strains, locus YNR052C, strain pop2, hits give low values 1.01 | S. cerevisiae deletion strains, locus YOL006C, strain TOP1, hits give low values 1.04 | S. cerevisiae deletion strains, locus YOL012C, strain htz1 0.941 | S. cerevisiae deletion strains, locus YOL147C, strain pex11, hits give low values 1.01 | S. cerevisiae deletion strains, locus YOR001W, strain rrp6, hits give low values 0.988 | S. cerevisiae deletion strains, locus YOR061W, strain CKA2, hits give low values 1 | S. cerevisiae deletion strains, locus YOR069W, strain VPS5, hits give low values 1.01 | S. cerevisiae deletion strains, locus YOR070C, strain gyp1, hits give low values 1 | S. cerevisiae deletion strains, locus YOR080W, strain dia2, hits give low values 1 | S. cerevisiae deletion strains, locus YOR083W, strain WHI5, hits give low values 1 | S. cerevisiae deletion strains, locus YOR106W, strain vam3, hits give low values 1.01 | S. cerevisiae deletion strains, locus YOR136W, strain idh2, hits give low values 1.01 | S. cerevisiae deletion strains, locus YOR144C, strain elg1, hits give low values 1.02 | S. cerevisiae deletion strains, locus YOR184W, strain ser1, hits give low values 1.01 | S. cerevisiae deletion strains, locus YOR265W, strain rbl2, hits give low values 1.02 | S. cerevisiae deletion strains, locus YOR270C, strain vph1, hits give low values 1.01 | S. cerevisiae deletion strains, locus YOR290C, strain snf2, hits give low values 0.998 | S. cerevisiae deletion strains, locus YOR316C, strain cot1, hits give low values 1.01 | S. cerevisiae deletion strains, locus YPL051W, strain arl3, hits give low values 1.03 | S. cerevisiae deletion strains, locus YPL055C, strain LGE1, hits give low values 1.02 | S. cerevisiae deletion strains, locus YPL078C, strain atp4, hits give low values 1.02 | S. cerevisiae deletion strains, locus YPL106C, strain sse1, hits give low values 1.01 | S. cerevisiae deletion strains, locus YPL240C, strain hsp82, hits give low values 1.01 | S. cerevisiae deletion strains, locus YPL241C, strain CIN2, hits give low values 1.01 | S. cerevisiae deletion strains, locus YPR119W, strain clb2, hits give low values 1.02 | S. cerevisiae deletion strains, locus YPR141C, strain kar3, hits give low values 1.02 | S. cerevisiae deletion strains, locus YPR163C, strain tif3, hits give low values 1.03 | S. cerevisiae deletion strains, locus YPR167C, strain met16, hits give low values 1.01 | S. cerevisiae deletion strains, strain wtn01, hits give low values 1.01 | S. cerevisiae strains, strain wild type, hits give low values 1.01
